# Measurements published in paper PMC4552634, “A New Set of Chemical Starting Points with Plasmodium falciparum Transmission-Blocking Potential for Antimalarial Drug Discovery” (PLoS ONE, 2015).
# Read-outs that look alike come from different tables or passages of the source. Out of some 13,000 compounds screened, about 3,200 (25%) showed an effect of 50% or more. The list shows a part of the results.
# System: P. falciparum stage V gametocytes
# Design: BacTiter-Glo ATP luminescence viability of purified stage V gametocytes in 384-well plates, per cent inhibition versus DMSO
# Conditions: 48 h, 5 µM, inhibitor
smiles,measurement,setting,value
COc1ccc(Cn2c(Nc3cccc(C(F)(F)F)c3)nc3cc(C(=O)NC(C)C)cnc32)cc1Cl [TCMDC-138556],% Inhibition,,8.056%
CN(C)CCNC(=O)c1cc2c(-c3ccc(Cl)cc3)nn(C)c2s1 [TCMDC-123580],% Inhibition,,-36.25%
COc1ccc(-c2ccc(NC(=O)c3cccc(Cl)c3)cc2)cc1CN(C)CCO [TCMDC-132527],% Inhibition,,86.37%
N#Cc1ccc(CN2CCC(Oc3ccc(NC(=O)c4cccs4)cc3)C2)cc1 (stereo not drawn) [TCMDC-133959],% Inhibition,,8.963%
Cc1cc2nc(-c3ccc(OCC(=O)NCc4cccc(C(F)(F)F)c4)cc3)[nH]c2cc1C [TCMDC-140439],% Inhibition,,-1.946%
COc1ccc(Cl)cc1N1CCN(CCCNC(=O)c2ccc(-c3nc4cc5ccccc5cc4[nH]3)c(F)c2)CC1 [TCMDC-140099],% Inhibition,,14.17%
CS(=O)(=O)c1ccc(CNCc2ccc(-c3ccc(-c4nc5cc(C(F)(F)F)ccc5[nH]4)s3)cc2)cc1.O=C(O)C(F)(F)F [TCMDC-132906],% Inhibition,,-5.935%
CCCC(CNCc1ccccc1)CNc1cc(=O)c2ccccc2[nH]1 (stereo not drawn) [TCMDC-139434],% Inhibition,,43.59%
CC(C)COc1ccc(Cl)cc1Cc1nc(-c2nc3ccc(CN4CCCC4)cc3[nH]2)co1 [TCMDC-136810],% Inhibition,,-7.137%
COc1ccc2nccc(N3CCC(SCCNCc4ccc5c(n4)NC(=O)CO5)C3)c2n1 (stereo not shown) [TCMDC-134206],% Inhibition,,10.7%
NC1=NC(c2ccccc2)(c2cccc(O)c2)C(=O)N1CCCc1ccccc1 (stereo not shown) [TCMDC-132351],% Inhibition,% Inhibition,-3.76%
CCNc1cc(C(=O)N[C@@H](Cc2ccccc2)[C@H](O)CNC(C)(C)Cc2ccccc2)cc(N2CCCC2=O)c1 [TCMDC-134567],% Inhibition,,5.299%
CNC(=O)CNC(=O)COc1cccc2ccccc12 [TCMDC-131646],% Inhibition,,8.257%
COC(=O)C(C)NCC(=O)c1ccccc1 (stereo not drawn) [TCMDC-131767],% Inhibition,,45.43%
COc1ccc(CCNCCCCNCCc2ccc(OC)c3ccccc23)c2ccccc12 [TCMDC-137961],% Inhibition,,106.4%
O=C(Nc1cccc(C2=NCCN2)c1)Nc1cccc(C2=NCCN2)c1 [TCMDC-124304],% Inhibition,,-0.7345%
CC(C)c1ccc(NC(=O)c2ccc(C(=O)NC3CCN(Cc4ccccc4)CC3)cc2)cc1 [TCMDC-136752],% Inhibition,,-24.91%
CN1CCC(Oc2ccc(CN3CC[C@H](NC(=O)c4ccc(Cl)c(F)c4)C3)c3ccccc23)C1 (stereo partly shown) [TCMDC-135274],% Inhibition,,60.57%
c1ccc2oc(-c3cc4ccncc4cc3OC3CCNCC3)cc2c1 [TCMDC-134160],% Inhibition,,92.38%
Cc1nc(-c2ccccc2)nc(N2CCN(C(=O)c3ccco3)CC2)c1Cc1ccccc1F [TCMDC-124778],% Inhibition,,-3.417%
CCN(CC)CCNc1ccnc2[nH]c3ccc([N+](=O)[O-])cc3c12 [TCMDC-131978],% Inhibition,,4.282%
COc1ccc2nc(C)cc(Nc3ccc(Cl)c(Cl)c3)c2c1 [TCMDC-124166],% Inhibition,,19.57%
Cc1cc(OCCN2CCCCC2)ccc1NC(=O)c1cccc2c(=O)n(Cc3ccc(Cl)cc3)cnc12 [TCMDC-136727],% Inhibition,,103.4%
O=C(Nc1cccc(CN2CCCN(Cc3ccccc3)CC2)c1)c1ccc(-c2ccccc2)cc1 [TCMDC-134589],% Inhibition,,-25.71%
O=C(CCn1cncn1)N1CCCC(c2[nH]c3ccccc3c2-c2ccncc2)C1 (stereo not shown) [TCMDC-125377],% Inhibition,,-42.34%
O=C(Nc1ccc2c(c1)OCO2)NC1CCN(c2ccnc(NCc3ccc(F)cc3)n2)CC1 [TCMDC-133635],% Inhibition,,26.57%
Clc1nc2ccccn2c1C=Cc1ccc2ccccc2n1 [TCMDC-125327],% Inhibition,,-7.636%
CCN(C(=O)NC)C1c2cc(C#N)ccc2OC(C)(C)C1O (stereo not drawn) [TCMDC-131556],% Inhibition,,13.93%
Cc1cccc2nc(-c3ccc(-c4cccc(NC(=O)CCc5c[nH]cn5)c4)s3)[nH]c12 [TCMDC-132161],% Inhibition,,5.175%
COCCNCc1ccc(-c2ccc(CNC3CCN(Cc4ccccc4)CC3)cc2)cc1 [TCMDC-140490],% Inhibition,,23.65%
CN1CCCC1CCNCc1cccc(-c2cnc(N3CCCC(C)(C)C3)nc2)c1 (stereo not shown) [TCMDC-133144],% Inhibition,,90.28%
COc1ccc2nccc(N(C)CC3(O)CCN(CCc4ccc5c(c4)NC(=O)CS5)CC3)c2n1 [TCMDC-141472],% Inhibition,,49.29%
CCC1=C(C[C@H]2NCCc3cc(OC)c(OC)cc32)C[C@H]2c3cc(OC)c(OC)cc3CCN2C1 [TCMDC-131825],% Inhibition,,95.62%
COc1cccc(C(=O)C2CC2CN2CC=C(c3c[nH]c4cccc(Br)c34)CC2)c1 (stereo not drawn) [TCMDC-136773],% Inhibition,,-17.42%
CCc1c(C)c2ccc3c(c2oc1=O)CN(CCc1ccc(F)cc1)CO3 [TCMDC-125082],% Inhibition,,34.69%
N[C@@H](CCN1CCC(c2cccc(O)c2)CC1)Cc1ccc(F)c(F)c1 [TCMDC-132126],% Inhibition,,-7.47%
COc1ccc(Nc2nccc(-c3cccc(NC(=O)c4cc5cc(F)ccc5[nH]4)c3)n2)cc1 [TCMDC-133307],% Inhibition,,7.51%
COc1ccc(CCN(C)CCCN2CCC(NC(=O)c3cccc4c(=O)c5ccccc5sc34)CC2)cc1OC [TCMDC-131966],% Inhibition,,103.2%
CCn1cnc2c(Nc3cccc([N+](=O)[O-])c3)nc(N3CCC(N4CCCCC4)CC3)nc21 [TCMDC-124437],% Inhibition,,69.16%
Cc1cc(-c2ccc(S(=O)(=O)Nc3cc4c(cc3OC(C)C)CCN(C)CC4)cc2)ccc1Cl [TCMDC-141488],% Inhibition,,42.37%
NC(N)=Nc1cccc(NC(=O)Nc2cccc(N=C(N)N)c2)c1 [TCMDC-137209],% Inhibition,,-4.06%
Nc1nc2cccc3ccc4cccc1c4c32 [TCMDC-142055],% Inhibition,,15.08%
CCn1c(-c2nonc2N)nc2c(Cl)ncc(O[C@H](CCN)c3ccccc3F)c21 [TCMDC-133566],% Inhibition,,-5.634%
CCOC(=O)NCC(=O)Nc1cccc(-c2cccc(-c3nc4c(C)cccc4[nH]3)c2)c1 [TCMDC-137048],% Inhibition,,-2.875%
COc1ccc(-c2cnc(N)nc2N)cc1Cl [TCMDC-137297],% Inhibition,,-3.357%
COc1ccc2cc(C=NNc3nc4ccccc4[nH]3)c(Cl)nc2c1 [TCMDC-124889],% Inhibition,,-71.34%
